# From publication PMC4336329 (PLoS ONE, 2015)
# The whole screen tested about 310,000 compounds, of which about 14,000 (4.5%) showed an effect of 50% or more. The effect is printed as a negative number. What follows is part of a selection rich in strong results, with near analogues and random picks from the rest.
# Target: human ether-à-go-go-related gene (hERG) potassium channel (human, UniProt Q12809)
# Test: primary screen, population patch clamp on CHO cells stably expressing hERG; higher = less effect of the substance
# 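Note: peak tail current of the secondary pulse compared with the same well before compound.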
# Chain of human ether-à-go-go-related gene (hERG) potassium channel (Q12809 whole entry, looked up): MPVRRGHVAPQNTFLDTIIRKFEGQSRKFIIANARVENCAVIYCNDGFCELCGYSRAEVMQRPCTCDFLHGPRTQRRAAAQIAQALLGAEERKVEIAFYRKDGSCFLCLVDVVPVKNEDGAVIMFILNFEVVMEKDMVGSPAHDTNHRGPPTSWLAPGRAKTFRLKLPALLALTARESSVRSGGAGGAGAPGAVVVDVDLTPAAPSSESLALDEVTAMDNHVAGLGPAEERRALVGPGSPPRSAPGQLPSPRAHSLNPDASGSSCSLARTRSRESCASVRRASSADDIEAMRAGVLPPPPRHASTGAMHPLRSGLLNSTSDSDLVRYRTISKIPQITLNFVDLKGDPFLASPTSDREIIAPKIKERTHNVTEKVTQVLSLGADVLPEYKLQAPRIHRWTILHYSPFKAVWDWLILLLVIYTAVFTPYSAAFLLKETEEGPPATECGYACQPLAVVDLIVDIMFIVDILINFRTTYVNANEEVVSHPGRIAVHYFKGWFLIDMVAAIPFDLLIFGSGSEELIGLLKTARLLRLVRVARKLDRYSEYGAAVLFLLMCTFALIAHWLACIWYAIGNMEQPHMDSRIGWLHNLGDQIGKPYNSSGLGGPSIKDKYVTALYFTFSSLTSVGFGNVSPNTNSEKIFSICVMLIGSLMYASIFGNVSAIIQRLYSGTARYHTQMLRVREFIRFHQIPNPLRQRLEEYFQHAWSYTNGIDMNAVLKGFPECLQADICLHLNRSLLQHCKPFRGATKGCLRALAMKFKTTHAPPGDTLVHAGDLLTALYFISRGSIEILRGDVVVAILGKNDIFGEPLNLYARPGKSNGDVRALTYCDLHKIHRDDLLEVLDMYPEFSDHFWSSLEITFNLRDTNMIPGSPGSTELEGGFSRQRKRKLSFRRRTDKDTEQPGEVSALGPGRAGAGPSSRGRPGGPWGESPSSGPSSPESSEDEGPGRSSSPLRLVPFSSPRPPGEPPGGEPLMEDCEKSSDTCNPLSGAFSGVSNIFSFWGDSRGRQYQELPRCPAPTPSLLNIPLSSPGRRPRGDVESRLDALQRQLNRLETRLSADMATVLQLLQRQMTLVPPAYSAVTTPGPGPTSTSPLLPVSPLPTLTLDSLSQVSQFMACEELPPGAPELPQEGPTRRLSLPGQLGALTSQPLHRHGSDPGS
row,Structure (SMILES),"hERG current change (%, negative = inhibition) at 10uM [%]"
1,O=C(c1ccc2c(c1)OCO2)C1CCCN(C(=O)NCc2ccccc2)C1 (stereo not drawn),-14.3
2,O=C(CN1C(=O)C2CC=C(Cl)CC2C1=O)Nc1ccc(C(=O)O)cc1 (stereo not drawn),3.39
3,CN(Cc1nc(-c2cnccn2)no1)Cc1cccc2ccccc12,-2.31
4,COc1ccc2[nH]cc(C(=O)CN3CCC(C)CC3)c2c1,-5.75
5,O=C(c1cc2ccccc2[nH]1)N(Cc1cccnc1)CC1CCCN(C2CCCCC2)C1 (stereo not drawn),-73.7
6,CCOC(=O)Cc1csc(NC(=O)c2ccco2)n1,0.229
7,CCN1CCN(c2ccc(S(=O)(=O)N3CCOCC3)cc2NC(=O)COc2ccc(F)cc2Cl)CC1,-24.4
8,CCOc1ccc(N2C(=O)CC(NCCc3ccc(S(N)(=O)=O)cc3)C2=O)cc1 (stereo not drawn),-22
9,O=C(NC1CCCCC1)c1ccccc1NC(=O)C1CC(=O)N(c2ccc(Cl)cc2)C1 (stereo not drawn),2.36
10,CC(C(=O)N1CCCC1)N(C)CC(=O)Nc1cccc(F)c1 (stereo not drawn),-0.435
11,O=C(Nc1ccccc1N1CCOCC1)C1CCCCN1S(=O)(=O)c1ccccc1 (stereo not drawn),-20.8
12,COc1cccc(CNC(=O)CSc2ccc(-c3ccco3)nn2)c1,2.15
13,O=C(NCCc1cn2ccccc2n1)c1ccc(Br)o1,-28.9
14,CCSc1ccccc1C(=O)NCCCn1ccnc1,10.2
15,COc1ccc(-n2c(SCC(=O)O)nc3sc4c(c3c2=O)CCCC4)cc1,20.3
16,Cc1ccc(CCC(=O)Nc2ncc(Cc3cccc(Cl)c3Cl)s2)o1,51.7
17,Cc1cc(Cl)nc(-n2nc(C)cc2C)n1,2.6
18,Cc1ccc(C2CC(c3cccc(NS(C)(=O)=O)c3)=NN2S(C)(=O)=O)cc1 (stereo not drawn),-69.3
19,CCOc1ccccc1NC(=O)C(NCCc1ccc(OC)cc1)c1ccccc1 (stereo not drawn),-4.48
20,CCOC(=O)C1(Cc2ccccc2)CCN(Cc2nccn2CC)CC1,-20
21,CC(=O)Nc1ccc(OCC(O)CN2CCN(c3ccc(C)c(Cl)c3)CC2)cc1 (stereo not drawn),-27.7

row,Structure (SMILES),"hERG current change (%, negative = inhibition) at 10uM [%]"
1,Cc1ccc(S(=O)(=O)N2CCCC2C(=O)N(C)Cc2cccs2)cc1 (stereo not drawn),-19.9
2,O=C(C1CCC(=O)N(C2CCCC2)C1)N1CCC(Oc2ccccc2Cl)CC1 (stereo not drawn),-62.1
3,COCCCNCCCCOc1ccc(Br)cc1C.O=C(O)C(=O)O,-64.6
4,Cc1cc(C)nc(NS(=O)(=O)c2ccc(N)cc2)n1,12
5,Cc1nc(Nc2ccc3c(c2)OCCO3)c2c(C)c(C)sc2n1,-18.5
6,CCOC(=O)c1cnc2c(ccc3ccccc32)c1NCCN(C)C,-7.47
7,Cc1cccc(Nc2nc(N)nc(CN3CCN(c4ccccc4)CC3)n2)c1,-54.5
8,COc1ccc(/C=N\NC(=O)COc2ccccc2Cl)cc1Cn1nc(C)cc1C,8.15
9,Clc1ccccc1CN1CCN(c2ccccc2Cl)CC1,16
10,O=C(NC1CCS(=O)(=O)C1)c1cccc(S(=O)(=O)N2CCCCCC2)c1 (stereo not drawn),1.79
11,O=C(NCCCN1CCN(Cc2ccccc2Cl)CC1)Nc1ccccc1,-56.8
12,CCOc1cccc2cc(C(=O)NCc3cccnc3)c(=O)oc12,-1.94
13,Cc1cc2c(C)nc(N/N=C/c3ccc([N+](=O)[O-])cc3)nc2o1,-16.2
14,COc1ccc(/C(N)=N/OC(=O)c2ccc(C)c([N+](=O)[O-])c2)cc1OC,10.1
15,Cl.N#CC(c1ccccc1)C1CCN(Cc2ccccc2)CC1 (stereo not drawn),-50.9
16,COCCn1c(=O)[nH]c2cc(C(=O)NCCN3CCN(c4cccc(Cl)c4)CC3)ccc2c1=O,12.8
17,CC(C)NC(=O)C(=O)NCCN1CCN(S(=O)(=O)c2ccc(Cl)cc2)CC1,-33.3
18,CC1CCCCC1NC(=O)CCNS(=O)(=O)c1ccc2c(c1)CCC(=O)N2 (stereo not drawn),6.25
19,CCc1cc2c(=O)[nH]c(Cc3ccc(OC)cc3)nc2s1,2.16
20,CCn1nc(C)cc1C(=O)NC1CCCc2c1cnn2-c1cc(F)cc(F)c1 (stereo not drawn),-5.58
21,Cc1cccc(C(=O)N2CC3(C)CC2CC(C)(C)C3)c1 (stereo not drawn),0.368

row,Structure (SMILES),"hERG current change (%, negative = inhibition) at 10uM [%]"
1,O=C(NCCC1=CCCCC1)Nc1ccc2nsnc2c1,8.84
2,CC(=O)Nc1ccc(S(=O)(=O)N2CCC(N(C)CCC(C)C)CC2)cc1.Cl,-46.8
3,Cc1ccc(NC(=O)c2cn(CCC#N)nc2-c2ccc3c(c2)OCCO3)c([N+](=O)[O-])c1,-33.9
4,O=C(NCCCN1CCC(Cc2ccccc2)CC1)C1CC(=O)N(C2CCCCCC2)C1 (stereo not drawn),-66.8
5,O=C(NCCCN1CCOCC1)c1ccc2nc(Cc3cccc(Cl)c3)oc2c1,-7.7
6,COc1cccc(N2CCc3c(C)nc4ccc(Cl)cc4c32)c1,-72.9
7,O=S(=O)(NC1CCCC1)c1cccc(S(=O)(=O)N2CCC(n3nnc4ccccc43)CC2)c1,-26
8,O=C(CNCc1ccc(Cl)cc1)NCc1ccco1.O=C(O)C(=O)O,-17.3
9,CC(CCc1ccccc1)NC(=O)CN1CCN(c2ccccc2)CC1 (stereo not drawn),-55.8
10,Cc1sc2ncnc(NCC(O)c3ccccc3)c2c1C (stereo not drawn),17.7
11,CCC(C(=O)Nc1ccc(C(C)C)cc1)c1ccccc1 (stereo not drawn),11.8
12,COc1ccc(C)cc1NC(=O)Nc1ccc(C(=O)N2CCCC2)cc1,-23
13,CCOC(=O)Cc1csc(NC(=O)COc2ccc3c(c2)CCC3)n1,-1.14
14,N#C/C(=N\Nc1ccc([N+](=O)[O-])cc1)C(=N)N1CCOCC1,-54.2
15,CCOCCCN(C)C1CCN(C(=O)c2oc3ccccc3c2NC(=O)COc2cccc(C)c2)CC1,-82.2
16,Cn1c(CN2CCOCC2)nc2cc(NC(=O)c3ccc(F)cc3)ccc21,-12.5
17,COc1ccc(CC(=O)Nc2c(C(=O)N3CCN(c4ncccn4)CC3)oc3ccccc23)cc1OC,-46.8
18,CC(C)C(c1nnnn1Cc1ccc(F)cc1)N1CCN(C2CCCCC2)CC1 (stereo not drawn),-61.3
19,O=C(CN1CCCCCC1)Nc1ccccc1.O=C(O)C(=O)O,10.8
20,Cc1ccccc1OCCC(=O)N(Cc1ccccc1)c1c(N)n(Cc2ccccc2)c(=O)[nH]c1=O,-7.3
21,CN(Cc1ccc(F)cc1)C(=O)c1ccc(NS(=O)(=O)c2ccc3[nH]c(=O)[nH]c3c2)cc1,12.1
